Measured values as given in PubChem BioAssay (Tox21).
Several values for one entry are separate records, joined by “and”; a condition that tells them apart may be missing. Identical values can stand only once. Records with an inconclusive call do not appear. Entries that show only a call come without a potency. More than one record can exist for a structure, and the calls need not agree. Activity calls are given as the source filed them. Unless noted, the call rests on the fitted dose curve; in most records, active means well fitted curve in the direction sought with a large enough effect in the repeat runs; inconclusive means weak or mixed curves; inactive means no such curve, though single readings can be large; an effect the other way counts as inactive or inconclusive.

What was measured:
[1] = qHTS RealTime-Glo MT Cell Viability Assay in HEK293 cells - 0 hour (AID 1224880); details: RealTime-Glo luminescence; series mostly up to 76.8 µM; further: top concentration of the series differs between compounds; nearly all actives have a fitted effect of over 45% in size
Summary of the method: (§1)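 600 cells/well were plated with the nonlytic NanoLuc/prosubstrate reagent, pre-incubated 5 h, then given 23 nL of compound in DMSO. Incubation at 37 C for 40 h, with luminescence from viable-cell-reduced substrate read repeatedly from 0 h.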

[2] = A CellTox Green Cytotoxicity Assay to monitor cytotoxicity in HepG2 cells - 32 hour (AID 1224883); details: CellTox Green fluorescence; series mostly up to 76.8 µM; further: nearly all actives have a fitted effect of over 50% in size; further: potency means the concentration at half of the fitted maximal effect
Summary of the method: (§2)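 HepG2 cells, 600/well, preincubated 5 h with CellTox Green dye, then exposed to Tox21 compounds in DMSO at 37 C for up to 40 h. Dead-cell DNA fluorescence read at the indicated time point.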

[3] = A CellTox Green Cytotoxicity Assay to monitor cytotoxicity in HEK293 cells - 8 hour (AID 1224884); details: CellTox Green fluorescence; series mostly up to 76.8 µM; further: nearly all actives have a fitted effect of over 35% in size; further: potency means the concentration at half of the fitted maximal effect
Summary of the method: (§3)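 HEK293 cells, 600/well, were preincubated 5 hours and then exposed to compounds at 37 C for up to 40 hours. A cell-impermeant cyanine dye staining dead-cell DNA was read by fluorescence at 0, 8, 16, 24, 32 and 40 h time points.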

[4] = qHTS RealTime-Glo MT Cell Viability Assay in HepG2 cells - 16 hour (AID 1224885); details: RealTime-Glo luminescence; series mostly up to 76.8 µM; further: nearly all actives have a fitted effect of over 50% in size; further: potency means the concentration at half of the fitted maximal effect
Summary of the method: (§4)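 qHTS, HepG2, 600 cells/well, RealTime-Glo (NanoLuc + prosubstrate) added with cells; 5 h preincubation; DMSO compound addition; 37 C; luminescence at 0/8/16/24/32/40 h.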

[5] = qHTS RealTime-Glo MT Cell Viability Assay in HEK293 cells - 24 hour (AID 1224886); details: RealTime-Glo luminescence; series mostly up to 76.8 µM; further: nearly all actives have a fitted effect of over 50% in size; further: potency means the concentration at half of the fitted maximal effect
Summary of the method: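 Assay medium contained NanoLuc luciferase plus cell-permeant prosubstrate, added with HEK293 cells at 600 cells/well. After 5 h at 37 C/5% CO2 compounds were added; plates stayed at 37 C for 40 h with serial luminescence reads.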

[6] = qHTS RealTime-Glo MT Cell Viability Assay in HEK293 cells - 8 hour (AID 1224887); details: RealTime-Glo luminescence; series mostly up to 76.8 µM; further: nearly all actives have a fitted effect of over 50% in size; further: potency means the concentration at half of the fitted maximal effect
Summary of the method: as §1

[7] = qHTS RealTime-Glo MT Cell Viability Assay in HepG2 cells - 0 hour (AID 1224889); details: RealTime-Glo luminescence; series mostly up to 76.8 µM; further: nearly all actives have a fitted effect of over 50% in size
Summary of the method: as §4

[8] = A CellTox Green Cytotoxicity Assay to monitor cytotoxicity in HepG2 cells - 8 hour (AID 1224890); details: CellTox Green fluorescence; series mostly up to 76.8 µM; further: nearly all actives have a fitted effect of over 45% in size; further: potency means the concentration at half of the fitted maximal effect
Summary of the method: as §2

[9] = qHTS assay to identify small molecule antagonists of the estrogen receptor alpha (ER-alpha) signaling pathway using the BG1 cell line in the presence of 0.1 nM 17-beta-estradiol - cell viability counter screen (AID 1259241); details: VM7Luc4E2 (BG1) viability, CellTiter-Fluor protease, 22 h, 0.1 nM estradiol agonist added; series mostly up to 92.4 µM; further: nearly all actives have a fitted effect of over 40% in size; further: potency means the concentration at half of the fitted maximal effect
Summary of the method: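 VM7Luc4E2, 4,000 cells/well, phenol red-free medium + 10% charcoal-stripped FBS; 24 hr plating; cpd + 0.1 nM E2 final, 22 hr 37C/5% CO2; CellTiter-Fluor 30 min, fluorescence.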

[10] = qHTS assay to identify small molecule antagonists of the androgen receptor (AR) signaling pathway using the MDA cell line in the presence of 0.5 nM R1881 - cell viability counter screen (AID 1259242); details: MDA-kb2 viability, CellTiter-Fluor protease fluorescence, 16 h; series mostly up to 92.4 µM; further: nearly all actives have a fitted effect of over 45% in size; further: potency means the concentration at half of the fitted maximal effect
Summary of the method: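 MDA-kb2 cells (MMTV-luciferase, AR/GR responsive) were treated with compounds plus 0.5 nM R1881 (final) for 16 hr at 37C, 0% CO2. Viability was then read in the same wells as live-cell protease fluorescence (CellTiter-Fluor, 30 min).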

[11] = qHTS assay to identify small molecule HDAC inhibitors (AID 1259364); details: HCT-116 HDAC-Glo I/II luminescence, 2 h; series mostly up to 92.4 µM; further: top concentration of the series differs between compounds; nearly all actives have a fitted effect of over 45% in size
Summary of the method: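 Wild-type HCT-116 cells, plated overnight at 37 C, exposed to compounds 2 hr at 37 C; luminogenic HDAC-Glo substrate then added 30 min at room temperature. Luminescence reports relative endogenous class I/II HDAC activity.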

[12] = qHTS assay to identify small molecule HDAC inhibitors - cell viability counter screen (AID 1259365); details: HCT-116 viability, CellTiter-Glo ATP luminescence, 2 h; series mostly up to 92.4 µM; further: nearly all actives have a fitted effect of over 50% in size
Summary of the method: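 Luminescence from CellTiter-Glo, developed 30min at room temperature, reports viability of wild-type HCT-116 cells treated 2hr with compounds at 37 C and 5% CO2 after overnight plating.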

[13] = qHTS assay to identify small molecule agonists of the sonic hedgehog signaling (Shh) pathway - cell viability counter screen (AID 1259366); details: NIH/3T3 Gli1-Luc viability, CellTiter-Fluor, 24 h; series mostly up to 92.4 µM; further: nearly all actives have a fitted effect of over 50% in size; further: potency means the concentration at half of the fitted maximal effect
Summary of the method: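 Cytotoxicity counter screen run in the same wells as the Shh reporter assay. NIH/3T3 cells carrying a Gli1 response element–driven luciferase were treated with DMSO-dissolved compounds for 24hr, and live-cell protease activity was measured with CellTiter-Fluor.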

[14] = qHTS assay to identify small molecule antagonists of the sonic hedgehog signaling (Shh) pathway - cell viability counter screen (AID 1259367); details: NIH/3T3 Gli1-Luc viability, CellTiter-Fluor, 24 h; series mostly up to 92.4 µM; further: nearly all actives have a fitted effect of over 55% in size; further: potency means the concentration at half of the fitted maximal effect
Summary of the method: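 NIH/3T3-derived Gli1-Luc reporter cells (2,000 per well) rested 4 hr at 37 C, then received DMSO compounds plus conditioned medium. After 23 hr of treatment, CellTiter-Fluor was added for 1 hr at 37C and fluorescence read.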

[15] = A CellTox Green Cytotoxicity Assay to monitor cytotoxicity in HepG2 cells - 0 hour (AID 1224882); details: CellTox Green fluorescence; series mostly up to 76.8 µM; further: nearly all actives have a fitted effect of over 35% in size
Summary of the method: as §2

[16] = A CellTox Green Cytotoxicity Assay to monitor cytotoxicity in HEK293 cells - 16 hour (AID 1224888); details: CellTox Green fluorescence; series mostly up to 76.8 µM; further: nearly all actives have a fitted effect of over 35% in size
Summary of the method: as §3

[17] = molecular target: Estrogen receptor (Homo sapiens) (UniProt P03372); experiment: qHTS assay to identify small molecule antagonists of the estrogen receptor alpha (ER-alpha) signaling pathway using the BG1 cell line in the presence of 0.1 nM 17-beta-estradiol (AID 1259244); details: VM7Luc4E2 (BG1) ERE-luciferase, antagonist mode, 0.1 nM E2, 22 h; series mostly up to 92.4 µM; further: nearly all actives have a fitted effect of over 50% in size; further: potency means the concentration at half of the fitted maximal effect
Summary of the method: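 VM7Luc4E2 cells (endogenous full-length ER-alpha, 4×ERE-luciferase), kept 5 days in phenol red-free, charcoal-stripped FBS medium; 4,000 cells/well. Compounds added with 0.1 nM (final) 17beta-estradiol, 22 hr at 37C; luminescence read with ONE-Glo after 30 min.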

[18] = qHTS assay to identify small molecule phospholipidosis (PLD) inducers (AID 1259344; active means well fitted curve in the direction sought with a large enough effect; an effect the other way counts as inactive or inconclusive); details: HepG2 phospholipidosis, LipidTOX Red imaging, 24 h; series mostly up to 38.3 µM
Summary of the method: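 HepG2 cells on collagen I, attached 4 h at 37 C, were co-treated with compound and LipidTOX Red dye for 24 h at 37 C, then fixed with paraformaldehyde plus Hoechst 33342 and imaged by high-content microscopy for phospholipid accumulation.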

[19] = molecular target: Androgen receptor (Homo sapiens) (UniProt P10275); experiment: qHTS assay to identify small molecule antagonists of the androgen receptor (AR) signaling pathway using the MDA cell line in the presence of 0.5 nM R1881 (AID 1259243); details: MDA-kb2 MMTV-luciferase, R1881 0.5 nM, 16 h; series mostly up to 92.4 µM; further: nearly all actives have a fitted effect of over 50% in size
Summary of the method: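 MDA-kb2 cells (MMTV-luciferase, responsive to AR and GR) at 3,000/well, rested 5 h at 37C, 0% CO2, then given compounds plus 0.5 nM R1881 (final) for 16 hr. Luciferase read with ONE-Glo after 30 min at room temperature.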

Sequence of Androgen receptor (Homo sapiens) (P10275 whole entry, looked up): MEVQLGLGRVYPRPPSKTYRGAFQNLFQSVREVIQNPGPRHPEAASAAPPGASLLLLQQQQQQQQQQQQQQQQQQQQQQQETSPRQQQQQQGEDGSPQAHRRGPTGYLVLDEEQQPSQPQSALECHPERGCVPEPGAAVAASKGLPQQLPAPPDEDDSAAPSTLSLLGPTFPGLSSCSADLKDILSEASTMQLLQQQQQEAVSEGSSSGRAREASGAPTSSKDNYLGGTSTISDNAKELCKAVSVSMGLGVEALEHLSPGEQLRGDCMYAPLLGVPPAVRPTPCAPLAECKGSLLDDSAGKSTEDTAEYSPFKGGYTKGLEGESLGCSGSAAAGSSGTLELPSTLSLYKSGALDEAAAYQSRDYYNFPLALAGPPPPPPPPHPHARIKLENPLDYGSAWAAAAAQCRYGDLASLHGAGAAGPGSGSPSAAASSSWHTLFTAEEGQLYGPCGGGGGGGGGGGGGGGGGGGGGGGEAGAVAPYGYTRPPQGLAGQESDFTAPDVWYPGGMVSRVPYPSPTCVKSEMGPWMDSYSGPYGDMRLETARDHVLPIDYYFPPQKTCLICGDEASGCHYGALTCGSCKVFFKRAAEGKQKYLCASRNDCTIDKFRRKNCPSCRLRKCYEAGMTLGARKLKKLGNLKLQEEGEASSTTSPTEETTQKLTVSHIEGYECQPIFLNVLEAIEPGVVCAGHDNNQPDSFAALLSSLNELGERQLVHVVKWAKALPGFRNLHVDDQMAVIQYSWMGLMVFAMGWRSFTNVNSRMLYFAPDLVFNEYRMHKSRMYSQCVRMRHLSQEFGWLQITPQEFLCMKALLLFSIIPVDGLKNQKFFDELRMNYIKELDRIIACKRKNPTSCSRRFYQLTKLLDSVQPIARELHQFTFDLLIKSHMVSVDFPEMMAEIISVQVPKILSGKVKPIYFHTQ
Sequence of Estrogen receptor (Homo sapiens) (P03372 whole entry, looked up): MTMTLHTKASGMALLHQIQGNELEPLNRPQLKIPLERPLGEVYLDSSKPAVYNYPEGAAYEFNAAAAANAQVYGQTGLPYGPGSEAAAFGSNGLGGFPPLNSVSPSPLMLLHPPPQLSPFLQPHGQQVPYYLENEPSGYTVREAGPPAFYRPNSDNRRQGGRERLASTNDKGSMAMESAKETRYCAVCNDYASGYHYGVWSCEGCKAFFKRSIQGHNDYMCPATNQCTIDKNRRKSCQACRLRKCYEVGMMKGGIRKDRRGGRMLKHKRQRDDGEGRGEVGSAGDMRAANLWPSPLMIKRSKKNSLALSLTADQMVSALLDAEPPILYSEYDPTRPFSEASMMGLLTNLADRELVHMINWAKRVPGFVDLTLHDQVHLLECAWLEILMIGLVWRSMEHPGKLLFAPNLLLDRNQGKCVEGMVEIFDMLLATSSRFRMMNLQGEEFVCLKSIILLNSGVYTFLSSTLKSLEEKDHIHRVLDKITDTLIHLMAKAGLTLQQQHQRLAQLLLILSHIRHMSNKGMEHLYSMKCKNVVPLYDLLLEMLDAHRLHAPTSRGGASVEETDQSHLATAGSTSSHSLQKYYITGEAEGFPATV

SMILES	Potency [1]	Potency [2]	Potency [3]	Potency [4]	Potency [5]	Potency [6]	Potency [7]	Potency [8]	Potency [9]	Potency [10]	Potency [11]	outcome [12]	Potency [13]	Potency [14]	Potency [15]	Potency [16]	Potency [17]	outcome [18]	outcome [19]
CCCCCCCCCCCCN	inactive	inactive and 21.9 µM (active)	inactive and 49 µM (active)	inactive and 24.5 µM (active)	inactive and 38.9 µM (active)	inactive and 38.9 µM (active)	inactive	inactive and 24.5 µM (active)	inactive	inactive	inactive	inactive	27.3 µM (active) and inactive	inactive					
C=C(C)C(=O)OCCCCCCCCCCCC	inactive	inactive	inactive	inactive	inactive	inactive		inactive	inactive	inactive	inactive	inactive	inactive	inactive	inactive	inactive	inactive		
CC[Si](OC(C)=O)(OC(C)=O)OC(C)=O	inactive	inactive	inactive	inactive	inactive	inactive	inactive	inactive	inactive	inactive	inactive	inactive	inactive	inactive	inactive	inactive	inactive		
CCCCC(CC)COC(C)=O (centres undefined)	inactive	inactive	inactive	inactive	inactive	inactive	inactive	inactive	inactive		inactive	inactive		inactive	inactive	inactive			
Cn1c([N+](=O)[O-])cnc1COC(N)=O	inactive	inactive	inactive	inactive	inactive	inactive		inactive	inactive		inactive	inactive		inactive	inactive	inactive	inactive	inactive	
CCCCCCOC(C)=O	inactive	inactive	inactive	inactive	inactive	inactive		inactive	inactive	inactive	inactive	inactive	inactive		inactive	inactive	inactive		
CC(C)NCC(O)COc1cccc2ccccc12 (centres undefined)	inactive		inactive	inactive	inactive	inactive	inactive	inactive	inactive	inactive	inactive	inactive	inactive			inactive			
C[C@@H](O)[C@H]1C(=O)N2C(C(=O)O)=C(S[C@@H]3CN[C@H](C(=O)N(C)C)C3)[C@H](C)[C@H]12	inactive		inactive	inactive	inactive	inactive	inactive	inactive	inactive	inactive	inactive	inactive	inactive		inactive	inactive		inactive	
CN(C)c1cccc(O)c1	inactive	inactive	inactive	inactive	inactive	inactive		inactive and 54.9 µM (active)	inactive		inactive	inactive	inactive	inactive	inactive	inactive			
Nc1cc(-c2ccncc2)c[nH]c1=O	inactive	inactive	inactive	inactive	inactive	inactive	inactive	inactive	inactive	inactive	inactive	inactive	inactive			inactive	inactive	inactive	inactive
OCCOCCOCCOCCO	inactive		inactive	inactive	inactive	inactive	inactive	inactive	inactive	inactive	inactive	inactive	inactive	inactive		inactive	inactive		
CCOC(=O)/C=C\C(=O)OCC	inactive		inactive	inactive	inactive	inactive	inactive	inactive	inactive		inactive	inactive	inactive	inactive	inactive	inactive	inactive		
CN(C)c1ccc(C(=N)c2ccc(N(C)C)cc2)cc1	inactive	4.84 µM (active) and 18.8 µM (active)	inactive		3.42 µM (active) and 4.2 µM (active)	inactive		inactive	18.6 µM (active)	48 µM (active) and 46.7 µM (active)	inactive	inactive			inactive	inactive	17 µM (active) and 23.4 µM (active)		
CS(=O)(=O)Nc1ccc([N+](=O)[O-])cc1Oc1ccccc1			inactive	inactive	inactive	inactive		inactive			inactive	inactive				inactive		inactive	
CCC(C)C=O (centres undefined)	inactive	inactive	inactive	inactive	inactive and 3.89 µM (active)	inactive and 13.8 µM (active)		inactive	inactive	inactive	inactive	inactive	inactive	inactive		inactive	inactive		
CC1=C(CC(=O)O)c2cc(F)ccc2/C1=C\c1ccc(S(C)=O)cc1 (centres undefined)	inactive	inactive	inactive	inactive	inactive	inactive	inactive	inactive	inactive	inactive	inactive	inactive		inactive	inactive	inactive		inactive	
CCOC(=O)[C@H](CCc1ccccc1)N[C@@H](C)C(=O)N1Cc2ccccc2C[C@H]1C(=O)O	inactive	inactive	inactive	inactive	inactive	inactive		inactive	inactive		inactive	inactive	inactive			inactive	inactive	inactive	
Nc1c(S(=O)(=O)O)cc(Br)c2c1C(=O)c1ccccc1C2=O	inactive	inactive	inactive	inactive	inactive	inactive	inactive	inactive		inactive and 24.3 µM (active)	inactive	inactive			inactive	inactive	inactive		
CC(C)n1c(/C=C/[C@@H](O)C[C@@H](O)CC(=O)O)c(-c2ccc(F)cc2)c2ccccc21	inactive	4.36 µM (active) and 9.52 µM (active)	inactive	inactive	inactive	inactive	inactive	inactive	inactive	inactive	inactive	inactive	inactive	inactive	inactive	inactive		inactive	
COC(=O)c1ccc(C(=O)OC)cc1	inactive		inactive	inactive	inactive	inactive	inactive	inactive		inactive		inactive	6.95 µM (active) and inactive	2.2 µM (active) and inactive		inactive	6.19 µM (active) and inactive		
CC1=CC[C@H]2C[C@@H]1C2(C)C	inactive		inactive	inactive	inactive	inactive	inactive	inactive	inactive		inactive	inactive	inactive	inactive	inactive	inactive	inactive		
O=C1CCCCC1	inactive	inactive	inactive	inactive	inactive	inactive	inactive	inactive	inactive	inactive	inactive	inactive	inactive	inactive		inactive	inactive		inactive
S=c1nc[nH]c2nc[nH]c12	inactive	inactive	inactive	inactive	19 µM (active)	inactive	inactive	inactive	inactive	inactive	inactive	inactive				inactive	inactive	inactive	
CCCCNC(N)=O	inactive		inactive	inactive	inactive	inactive	inactive	inactive	inactive	inactive	inactive	inactive	inactive		inactive	inactive			
ClC1=C(Cl)C(Cl)(Cl)C(Cl)=C1Cl	inactive	inactive	inactive	inactive		inactive	inactive	inactive	inactive	inactive	inactive	inactive	inactive	inactive	inactive	inactive	inactive		
C=C1C2CCC(C2)C1(C)C (centres undefined)	inactive	inactive	inactive	inactive	inactive	inactive	inactive	inactive	inactive	inactive	inactive	inactive	inactive	inactive		inactive	inactive		
